RE007 growth inh = less growth of the S. pombe RE007 Vpr strain; S. pombe RE007 Vpr strain, BacTiter-Glo ATP luminescence, 24 h; 0.21% of 360,000 active; Potency, µM (titrated, usually from 92.2 µM), for the others: at the top dose activity change, negative = less growth, usual class: inhibitors; AID 651644; active = well fitted falling curve with a large enough effect; inconclusive = small, poorly fitted or top-dose-only effect; inactive = no such curve, though single readings can be large or run the other way; also: potency is read from the fitted curve at half-maximal effect; % is scaled to controls: 0 for no effect and ±100 for the full control effect; nearly all actives have a fitted effect of over 50% in size
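Fission yeast RE007 carrying one integrated HIV-1 vpr copy, seeded at OD 0.01 in PMG+AL medium with 23 nL pinned compound. Grown 24 h at 30 degrees; viability read by BacTiter-Glo luminescence after 5 min.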
FBPA Giardia inh = blocks Giardia fructose-bisphosphate aldolase activity; A8B2U2; purified Giardia FBPA; Potency, µM (doses to about 59.6 µM), without a hit: at the highest dose activity, negative = inhibition, actives largely listed as inhibitors; AID 2451; 0.71% of 290,000 active; also: potency is read from the fitted curve at half-maximal effect; % is scaled to controls: 0 for no effect and ±100 for the full control effect; nearly all actives have a fitted effect of over 55% in size
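Giardia FBPA (40 nM reagent) was preincubated 10 min at RT with compound (up to 57.5 uM final), then substrate plus GAPDH/TPI/NAD/arsenate coupling system with diaphorase/resazurin was added; resorufin fluorescence (525/598 nm) was read after 20 min.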
Shiga inhibitor = Shiga toxin inhibition; inhibition, % at 38.7 µM; Vero cells, Shiga toxin protein synthesis inhibition reporter; AID 2315; 9.2% of 290,000 active; in the data active = inhibition mostly above about 28%, no sharp cut-off; inactive = mostly below about 43%; also: 0% is about no effect
Tb PYK inh = blocks Trypanosoma brucei pyruvate kinase. TbPYK enzyme, Kinase-Glo Plus ATP luminescence, 45 min. Potency, µM (highest dose often 76.8 µM), for the others: at the highest dose activity, negative = inhibition, hits mostly inhibitors. 0.12% of 410,000 active. AID 624173; also: potency is read from the fitted curve at half-maximal effect; % is scaled to controls: 0 for no effect and ±100 for the full control effect; nearly all actives have a fitted effect of over 50% in size
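ADP (130 uM final) triggers the TbPYK reaction after compound addition; incubation is 45 min at room temperature. Kinase-Glo Plus is then added and luminescence imaged. Normalized data are fitted to concentration-effect curves.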
LmPK inhibitor = inhibitors of Leishmania mexicana pyruvate kinase; Q27686; purified LmPK, Kinase-Glo ATP luminescence, 1 h; Potency, µM (highest dose often 57.5 µM), without a hit: at the top dose activity change, negative = inhibition, hits mostly inhibitors; 0.37% of 290,000 active; AID 1721; also: potency is read from the fitted curve at half-maximal effect; % is scaled to controls: 0 for no effect and ±100 for the full control effect
Target sequence (Q27686 whole entry, looked up): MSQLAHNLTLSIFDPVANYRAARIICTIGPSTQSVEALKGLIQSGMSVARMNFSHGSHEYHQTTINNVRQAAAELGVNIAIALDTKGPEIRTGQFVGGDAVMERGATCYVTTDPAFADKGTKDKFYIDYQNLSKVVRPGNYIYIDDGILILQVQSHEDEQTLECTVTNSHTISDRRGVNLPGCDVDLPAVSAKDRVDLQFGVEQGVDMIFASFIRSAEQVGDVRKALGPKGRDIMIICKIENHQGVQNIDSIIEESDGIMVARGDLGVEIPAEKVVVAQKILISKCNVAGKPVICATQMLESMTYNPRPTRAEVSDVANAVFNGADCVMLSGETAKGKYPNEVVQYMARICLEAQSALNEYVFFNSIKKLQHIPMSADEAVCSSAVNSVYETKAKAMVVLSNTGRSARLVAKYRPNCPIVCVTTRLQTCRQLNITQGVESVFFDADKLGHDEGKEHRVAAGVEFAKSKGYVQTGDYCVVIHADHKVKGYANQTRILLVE
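Purified LmPK (0.1 nM) with 0.5 mM PEP and 0.1 mM ADP in imidazole buffer pH 7.2 with MgCl2/KCl, 1 h at room temperature. ATP formed was read by luciferase luminescence and normalized to no-enzyme and uninhibited controls.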
Cycloheximide cs = counter-screen for Shiga toxin inhibitors: cycloheximide protein synthesis inhibition; cell reporter, cycloheximide protein synthesis inhibition counterscreen; max response, %; 12% of 300,000 active; AID 2314; in the data active = max response mostly above about 13%, no sharp cut-off; inactive = mostly below about 14%; also: read at 38.3 µM for the half of the compounds with a filed dose; 0% is about no effect
* = called active by the depositor; i = inactive; u = inconclusive; x = no result given; + = active, no number; [ ] = another dose, or the depositor's remark. Many of the other results were omitted from the sample, so hits are more common in it than they were. Unless noted, calls follow the shape of the dose curve; as a rule, active = well fitted curve in the direction sought with a large enough effect; inconclusive = small, poorly fitted or top-dose-only effect, or another doubt; inactive = no such curve, though single readings can be large; an effect the other way counts as inactive or inconclusive.

SMILES | RE007 growth inh | FBPA Giardia inh | Shiga inhibitor | Tb PYK inh | LmPK inhibitor | Cycloheximide cs
COCCNc1nc(-c2cc3ccccc3o2)cs1 | -17% | 0% | 74* | -8% | -5% | 83*
O=C(CCSc1ccccn1)Nc1ccc(Br)cc1 | 27% | -5% | 101* | -9% | 2% | 49*
O=C(CS(=O)(=O)c1ccccc1)N1CCc2ccccc21 | -8% | -3% | 74* | 3% | -29% | 40*
O=C(NC1CCSc2ccccc21)c1ccccc1Cl (stereo unspecified) | -2% | x | 37* | -12% | -2% | 39*
O=S(=O)(CC(CN1CCCCC1)N1CCCCC1)c1ccccc1 (stereo unspecified) | 5% | 1% | 54 | -4% | 6% | 27*
COc1cc(Br)cc(/C=C/c2ccc3cccc(O)c3n2)c1O | -3% | 9% | 75* | 0% | 4% | 32*
COc1ccc(OC)c(/C=C/c2ccnc3ccccc23)c1 | 5% | x | x | 0% | x | x
Cc1c(C(C)(C)C)sc(=NC(=O)c2ccccc2O)n1C | -4% | 4% | 82* | 22% | -1% | 38*
COc1cccc(CNCc2cccn2-c2nnc(N3CCN(c4ccccc4)CC3)s2)c1 | x | x | x | -1% | x | x
CC(C)c1ccc(NC(=O)NCc2ccccn2)cc1 | 0% | 0% | 68* | -4% | -4% | 33*
CCCNS(=O)(=O)c1ccc(NC(=O)Cc2cccs2)cc1 | 10% | 4% | 21 | -1% | -2% | 19*
Cc1ccc(OCCN2C(=O)c3ccccc3C2=O)cc1 | -7% | 3% | 108* | 4% | 1% | 31*
COc1cccc(CNC(=O)CCc2nnc3n(C)c(=O)c4sccc4n23)c1 | x | x | x | -1% | x | x
CCC(=O)Nc1sc(C(=O)OC)c(C)c1C(=O)OC | -4% | 4% | 12 | -16% | 2% | -5
O=C(NCCC1=CCCCC1)c1ccc(Cl)c(S(=O)(=O)N2CCOCC2)c1 | 18% | -3% | + | -7% | 1% | 12
Cc1nccn1C(c1ccccc1)c1ccccc1 | -11% | x | x | 15% | x | x
CCOC(=O)c1cc(-c2ccccc2)n(CCC(=O)Nc2ccc(OC)c(Cl)c2)c1C | x | x | x | 5%[15.4 µM] | x | x
O=C(Nc1ccnn1C1CCN(C2CCOCC2)CC1)c1cccc(F)c1 | -10% | x | -11 | -2% | -10% | -11
Cc1cc(C)n2cc(COc3ccc4ccccc4c3)nc2n1 | -5% | -12% | 66* | -10% | 0% | 53*
Cc1ccc(NC(=O)c2ncn(CC(=O)NCC(C)c3ccccc3)n2)cc1C (stereo unspecified) | 0% | x | x | -3% | x | x
CCOC(=O)Cc1cc(=O)[nH]c(Nc2nc3ccccc3o2)n1 | 2% | 22% | 77* | 2% | 3% | 18
Cc1ccc(CCNC(=O)c2cccc(N3CCCC3=O)c2)cc1 | 1% | x | 66* | 6% | -9% | 22
CCCCCCCCCCCCCCCCC(C(=O)O)C(O)(CC(=O)O)C(=O)O (stereo unspecified) | x | x | x | 2% | x | x
COc1ccc(C(=O)/C=C(\C)Nc2ccc3c(c2)OCO3)cc1 | -26% | x | i | -6% | -2% | 49*
CSc1nc2ccc(NC(=O)c3ccccn3)cc2s1 | u | 1% | 105* | -14% | -29% | 38*
SMILES | RE007 growth inh | FBPA Giardia inh | Shiga inhibitor | Tb PYK inh | LmPK inhibitor | Cycloheximide cs
Cc1noc(C)c1C(=O)N1CCC2(CC1)CN(Cc1cc(C(F)(F)F)cc(C(F)(F)F)c1)C2 | x | 1% | x | -3% | x | x
Cc1cc(NC(=O)c2ccc(Cl)c([N+](=O)[O-])c2)no1 | 0% | -4% | 8 | -5% | -2% | 7
CC(=O)Nc1ccc(NC(=O)/C=C/c2ccccc2)cc1 | 2% | 2% | 33* | 4% | 1% | 25*
O=C(Nc1ccccc1C(=O)OCc1cc(=O)n2c3c(sc2n1)CCCC3)c1cccc(Cl)c1 | x | x | x | -11% | x | x
COc1ccc(O)c(C2NC(CC(C)C)(C(=O)O)C3C(=O)N(Cc4ccccc4)C(=O)C23)c1 (stereo unspecified) | 9% | -18% | -7 | 4% | 1% | 8.5*
c1ccc2cc(OCCOCCOc3ccc4ccccc4c3)ccc2c1 | 9% | 1% | -4 | 1% | 7% | 2
COc1cc(C(=O)NCCC(=O)N2CCCCC2)cc(OC)c1OC | -2% | 2% | 12 | 2% | 2% | 1
CC(C)CC1(C)NC(=O)N(CC(=O)NC(=O)Nc2ccc3c(c2)OCCO3)C1=O (stereo unspecified) | 7% | -15% | 48* | -2% | 7% | 58*
Cc1cc(CN2CCCCC2C(=O)Nc2ccc(Oc3cccnc3)cc2)oc1C (stereo unspecified) | -17% | x | 43* | 3% | -3% | 21*
CCOC(=O)c1c(/N=C/c2c(O)n(-c3ccc(F)cc3)c(=S)[nH]c2=O)sc2c1CCCC2 | -10% | -2% | -11 | -10% | 7% | -5
CCN(CC)c1ccc(/C=N/NC(=O)CCC(=O)NCc2ccccc2)c(O)c1 | 11% | u | 26 | -10% | 5% | 13
C/C(=N\NC(=O)c1cc(O)ccc1O)c1cccc(NC(=O)c2cccc(Cl)c2)c1 | -16% | x | 71* | -16% | -6% | 41*
O=C(C(=NNc1ccccc1)c1ccccc1)c1ccccc1 | -11% | x | x | 1% | x | x
COc1ccc(CCN(C)C(=O)CCc2nnc(-c3ccccc3)o2)cc1OC | 1% | 3% | 65* | -5% | -18% | 59*
CCOc1ccc(C(c2c(NC(=O)c3ccccc3)sc(C)c2C)N2CCN(C)CC2)cc1 (stereo unspecified) | 43% | 8% | 31* | -3% | -2% | 16
CC1C(O)=C(c2nc3ccccc3[nH]2)C(=N)N1c1ccccc1 (stereo unspecified) | -23% | 29% | 128* | 3% | 1% | 24*
O=C(N1CCCC1)N1CCN(c2ncnc3c(-c4ccc(Cl)cc4)nsc23)CC1 | x | 3% | 97* | x | -1% | 34*
CCOC(=O)N1CCC(NC(=O)c2cnn(-c3ccc(F)cc3)c2-n2cccc2)CC1 | x | x | x | 1% | x | x
O=[N+]([O-])c1ccc(CN2CC(N3CCN(CC4CC4)CC3)CS2(=O)=O)cc1 (stereo unspecified) | 5% | x | x | 2% | x | x
COc1ccc(CNc2nc(-c3ccccc3)nn2C(=O)c2cccs2)cc1 | 12% | 3% | -6 | -6% | 1% | -10
CCCCn1c(-c2csc(CC)c2)n[nH]c1=S | -4% | 18% | -7 | 4µM* | u | 6
O=C(CSc1nnc(-c2cccs2)o1)N1CCCCC1 | -6% | 1% | 113* | -13% | 1% | 48*
Cc1ccc(-n2c(C)cc(C(=O)CN3CCCCC3)c2C)cc1 | 1% | -1% | 87* | 3% | -3% | 40*
CCC(=O)Nc1ccc(CC)cc1-c1nc2ccccc2n(CC(=O)Nc2cccc(Cl)c2)c1=O | x | x | x | -2% | x | x
COc1cccc(C(=O)Nc2cccc(OC(C)=O)c2)c1 | -7% | 13% | 52* | -2% | 25µM* | 45*
Cc1cccc(NC(=O)N2CCC3(CC2)Oc2ccccc2C(=O)N3Cc2ccccc2F)c1C | x | x | x | -2% | x | x
CCc1ccc(NC(=O)CSc2nnnn2C)cc1 | 12% | 11% | 78* | -13% | -2% | 56*

Screens from PubChem.
